# Data: PubChem BioAssay (NCATS)
# Records with an inconclusive call do not appear. A call without a number means that no potency is given here. Activity calls are given as the source filed them. The call rests on the fitted dose curve; in most records, active means well fitted curve in the direction sought with a large enough effect; inconclusive means small, poorly fitted or top-dose-only effect, or another doubt; inactive means no such curve, though single readings can be large; an effect the other way counts as inactive or inconclusive.
# Tests used:
# [1] = qHTS Assay for Identification of Small Molecule Agonists for Thrombopoietin (TPO) Signaling Pathway (AID 917)
# In short: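 Stimulation at the TPO EC50 (26 pM final) was used to detect activators. Ba/F3 mouse cells bearing human TPO receptor and a luciferase reporter under the Glycoprotein IIb promoter were exposed to compounds for 24 hrs at 37 C.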
# [2] = S16 Schwann cell viability assay (CellTiter-Glo assay) (AID 624031);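 further: cellular ATP luminescence as a viability measure; nearly all actives have a fitted effect of over 70% in size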
# In short: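 Native S16 Schwann cells (rat), serum-containing medium, overnight attachment then 24 h drug exposure at 37 °C/5% CO2. CellTiter-Glo ATP signal; normalized to cell-free and vehicle wells.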
# 7G8 = assay: qHTS profiling for inhibitors of Plasmodium falciparum proliferation (AID 504749); further: nearly all actives have a fitted effect of over 60% in size; further: potency means the concentration at half of the fitted maximal effect; conditions: P. falciparum in erythrocytes, SYBR Green DNA, 72 h; series mostly up to 12.8 µM
# In short: (§1)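 SYBR Green fluorescence of parasite DNA, read after lysis and overnight dark incubation, measured growth over 72 h in erythrocyte culture at 0.3% parasitemia and 2.5% hematocrit. Data normalised to DMSO and 0.29 uM artemisinin, with plate-drift correction.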
# ATS189 = assay: as above; conditions: P. falciparum in erythrocytes, SYBR Green DNA, 72 h; series mostly up to 12.8 µM
# In short: as §1
# ATS95 = assay: as above; conditions: P. falciparum in erythrocytes, SYBR Green DNA, 72 h; series mostly up to 12.8 µM
# In short: as §1
# C2A = assay: as above; conditions: P. falciparum in erythrocytes, SYBR Green DNA, 72 h; series mostly up to 12.8 µM
# In short: as §1
# CP185 = assay: as above; conditions: P. falciparum in erythrocytes, SYBR Green DNA, 72 h; series mostly up to 12.8 µM
# In short: as §1
# CP211 = assay: as above; conditions: P. falciparum in erythrocytes, SYBR Green DNA, 72 h; series mostly up to 12.8 µM
# In short: as §1
# CP215 = assay: as above; conditions: P. falciparum in erythrocytes, SYBR Green DNA, 72 h; series mostly up to 28.7 µM
# In short: as §1
# CP217 = assay: as above; conditions: P. falciparum in erythrocytes, SYBR Green DNA, 72 h; series mostly up to 12.8 µM
# In short: as §1
# CP237 = assay: as above; conditions: P. falciparum in erythrocytes, SYBR Green DNA, 72 h; series mostly up to 12.8 µM
# In short: as §1
# CP252 = assay: as above; conditions: P. falciparum in erythrocytes, SYBR Green DNA, 72 h; series mostly up to 12.8 µM
# In short: as §1
# CP305 = assay: as above; conditions: P. falciparum in erythrocytes, SYBR Green DNA, 72 h; series mostly up to 12.8 µM
# In short: as §1
# CP335 = assay: as above; conditions: P. falciparum in erythrocytes, SYBR Green DNA, 72 h; series mostly up to 12.8 µM
# In short: as §1
# DIV30 = assay: as above; conditions: P. falciparum in erythrocytes, SYBR Green DNA, 72 h; series mostly up to 12.8 µM
# In short: as §1
# ECU = assay: as above; conditions: P. falciparum in erythrocytes, SYBR Green DNA, 72 h; series mostly up to 12.8 µM
# In short: as §1
# HB3 = assay: as above; conditions: P. falciparum in erythrocytes, SYBR Green DNA, 72 h; series mostly up to 12.8 µM
# In short: as §1
# P93_24 = assay: as above; conditions: P. falciparum in erythrocytes, SYBR Green DNA, 72 h; series mostly up to 12.8 µM
# In short: as §1
# TAB113 = assay: as above; conditions: P. falciparum in erythrocytes, SYBR Green DNA, 72 h; series mostly up to 12.8 µM
# In short: as §1
# [3] = biological target: Cytochrome P450 3A4 (Homo sapiens) (UniProt P08684); assay: qHTS Assay for Activators of Cytochrome P450 3A4 (AID 885); further: nearly all actives have a fitted effect of over 65% in size
# Cytochrome P450 3A4 (Homo sapiens), sequence (P08684 whole entry, looked up): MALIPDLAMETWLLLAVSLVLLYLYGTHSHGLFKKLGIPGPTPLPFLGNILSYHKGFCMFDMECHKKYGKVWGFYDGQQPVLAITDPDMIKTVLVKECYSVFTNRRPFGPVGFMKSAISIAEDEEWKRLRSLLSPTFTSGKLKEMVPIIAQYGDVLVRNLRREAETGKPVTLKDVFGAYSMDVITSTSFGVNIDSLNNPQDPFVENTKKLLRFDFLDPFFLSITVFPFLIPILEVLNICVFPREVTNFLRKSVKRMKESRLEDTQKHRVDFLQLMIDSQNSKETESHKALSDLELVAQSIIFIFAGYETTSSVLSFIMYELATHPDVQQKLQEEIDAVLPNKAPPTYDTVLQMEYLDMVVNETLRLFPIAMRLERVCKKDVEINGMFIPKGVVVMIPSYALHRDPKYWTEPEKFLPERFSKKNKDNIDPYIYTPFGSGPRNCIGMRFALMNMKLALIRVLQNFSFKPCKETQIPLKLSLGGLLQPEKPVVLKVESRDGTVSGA
# In short: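 Luminescent readout of luciferin formed from 25 uM Luciferin-PPXE (KM level) by 20 nM CYP3A4 in 200 mM KPO4, with 60 min NADPH-driven reaction at room temperature after 10 min compound exposure. Ketoconazole (57 uM) defined 100% inhibition.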
SMILES,outcome [1],Potency [2],Potency (7G8),Potency (ATS189),Potency (ATS95),Potency (C2A),Potency (CP185),Potency (CP211),Potency (CP215),Potency (CP217),Potency (CP237),Potency (CP252),Potency (CP305),Potency (CP335),Potency (DIV30),Potency (ECU),Potency (HB3),Potency (P93_24),Potency (TAB113),Potency [3]
CO[C@]1(NC(=O)CSCC#N)C(=O)N2C(C(=O)O)=C(CSc3nnnn3C)CS[C@H]21,inactive,inactive,inactive,inactive,inactive,inactive,inactive,inactive,inactive,inactive,inactive,inactive,inactive,inactive,inactive,inactive,inactive,inactive,inactive,–
c1ccc([C@@H]2CN3CCSC3=N2)cc1,inactive,–,–,–,–,–,–,–,–,–,–,–,–,–,–,–,–,–,–,–
N[C@@H](CO)C(=O)NNCc1ccc(O)c(O)c1O,–,–,inactive,inactive,inactive,inactive,inactive,inactive,inactive,inactive,inactive,inactive,inactive,inactive,inactive,inactive,inactive,inactive,inactive,–
CCCCCN(CCCCC)C(=O)[C@H](CCC(=O)O)NC(=O)c1ccc(Cl)c(Cl)c1,inactive,–,–,–,–,–,–,–,–,–,–,–,–,–,–,–,–,–,–,inactive
C[C@@](N)(Cc1ccc(O)c(O)c1)C(=O)O,inactive,–,–,–,–,–,–,–,–,–,–,–,–,–,–,–,–,–,–,inactive
C[C@@H](CCc1ccccc1)NC[C@H](O)c1ccc(O)c(C(N)=O)c1,–,inactive,11.2 µM (active),inactive,inactive,inactive,inactive,inactive,inactive,inactive,inactive,inactive,inactive,inactive,–,–,–,inactive,inactive,–
CO/N=C(\C(=O)N[C@@H]1C(=O)N2C(C(=O)O)=C(COC(C)=O)CS[C@@H]12)c1csc(N)n1,inactive,inactive,inactive,inactive,inactive,inactive,inactive,inactive,inactive,inactive,inactive,inactive,inactive,inactive,inactive,inactive,inactive,inactive,inactive,–
CN1C(=O)CC[C@@H]1c1cccnc1,–,–,–,–,–,–,–,–,–,–,–,–,–,–,–,–,–,–,–,inactive
CC[C@]1(C)CC(=O)NC1=O,inactive,inactive,inactive,inactive,inactive,inactive,inactive,inactive,inactive,inactive,inactive,inactive,inactive,inactive,inactive,inactive,inactive,inactive,inactive,–
CN1[C@@H]2CC[C@H]1CC(OC(=O)[C@@H](O)c1ccccc1)C2 (some centres undefined),inactive,–,inactive,inactive,inactive,inactive,inactive,inactive,inactive,inactive,inactive,inactive,inactive,inactive,inactive,inactive,inactive,inactive,inactive,–
C[C@@H](COc1ccccc1)N(CCCl)Cc1ccccc1,inactive,–,–,–,–,–,–,–,–,–,–,–,–,–,–,–,–,–,–,–
CC(=O)OCC1=C(C(=O)O)N2C(=O)[C@@H](NC(=O)CSc3ccncc3)[C@@H]2SC1,inactive,inactive,inactive,inactive,inactive,inactive,inactive,inactive,inactive,inactive,inactive,inactive,inactive,inactive,inactive,inactive,inactive,inactive,inactive,–
CC(C)NC[C@H](O)c1cc(O)cc(O)c1,inactive,inactive,inactive,inactive,inactive,inactive,inactive,inactive,inactive,inactive,inactive,inactive,inactive,inactive,inactive,inactive,inactive,inactive,inactive,–
C[C@@H](C[N+](C)(C)C)OC(N)=O,inactive,–,–,–,–,–,–,–,–,–,–,–,–,–,–,–,–,–,–,–
COc1ccc([C@H]2Sc3ccccc3N(CCN(C)C)C(=O)[C@H]2OC(C)=O)cc1,inactive,–,–,–,–,–,–,–,–,–,–,–,–,–,–,–,–,–,–,–
